Key:
Test in all cases: log2 ratio of Biotin-Ahx-Ub-VS probe labelling (fragment/DMSO); higher = less target engagement (more negative = stronger competition), active = hit call of the paper (q ≤ 0.05, log2 ratio ≤ -1)
Details in all cases: compound concentration: 200 uM; treatment time: 3 h
ALG13 = target: T1, ALG13 (UniProt Q9NP73)
T1 sequence (whole entry): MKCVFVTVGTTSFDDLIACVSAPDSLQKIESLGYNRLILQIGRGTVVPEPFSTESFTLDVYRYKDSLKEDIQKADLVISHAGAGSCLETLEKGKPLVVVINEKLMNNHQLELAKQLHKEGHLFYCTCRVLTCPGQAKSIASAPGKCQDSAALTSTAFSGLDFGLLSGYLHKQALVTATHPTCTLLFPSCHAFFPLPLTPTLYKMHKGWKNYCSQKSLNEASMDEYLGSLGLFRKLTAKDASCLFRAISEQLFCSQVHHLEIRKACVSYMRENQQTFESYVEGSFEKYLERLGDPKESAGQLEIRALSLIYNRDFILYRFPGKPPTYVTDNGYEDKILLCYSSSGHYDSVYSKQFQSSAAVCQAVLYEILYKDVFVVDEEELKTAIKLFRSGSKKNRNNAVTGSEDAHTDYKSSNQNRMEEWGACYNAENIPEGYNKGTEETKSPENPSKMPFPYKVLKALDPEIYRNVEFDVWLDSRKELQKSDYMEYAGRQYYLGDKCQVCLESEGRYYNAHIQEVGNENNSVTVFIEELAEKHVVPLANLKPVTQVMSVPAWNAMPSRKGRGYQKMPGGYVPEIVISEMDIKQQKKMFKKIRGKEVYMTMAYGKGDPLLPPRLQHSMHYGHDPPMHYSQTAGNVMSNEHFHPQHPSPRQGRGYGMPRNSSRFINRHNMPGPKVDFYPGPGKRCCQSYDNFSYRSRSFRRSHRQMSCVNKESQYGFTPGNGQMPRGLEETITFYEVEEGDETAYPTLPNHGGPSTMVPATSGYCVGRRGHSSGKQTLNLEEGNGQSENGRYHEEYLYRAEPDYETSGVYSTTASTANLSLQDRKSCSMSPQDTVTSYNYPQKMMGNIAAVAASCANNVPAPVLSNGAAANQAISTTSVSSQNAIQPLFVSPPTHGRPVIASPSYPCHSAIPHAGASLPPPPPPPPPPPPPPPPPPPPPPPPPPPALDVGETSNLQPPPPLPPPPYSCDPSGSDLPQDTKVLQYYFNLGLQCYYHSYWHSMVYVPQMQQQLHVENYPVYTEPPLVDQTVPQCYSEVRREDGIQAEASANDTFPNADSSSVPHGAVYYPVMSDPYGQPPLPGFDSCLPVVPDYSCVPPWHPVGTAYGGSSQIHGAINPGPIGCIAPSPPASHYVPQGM
Procedure, shortened: (§1)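 Labelling with Biotin-Ahx-Ub-VS (0.5 µM final, 1 h) followed a 3 h triplicate treatment of HEK293T lysate (495 µg per sample, Tris/CHAPS/IGEPAL buffer with protease inhibitors) with fragment at 200 µM or vehicle. Labelled DUBs were NeutrAvidin-enriched, digested with LysC and trypsin, and run by diaPASEF LC-MS/MS. The values, average log2 fragment/vehicle ratios by unpaired t-test, come from global-median-normalised Spectronaut label-free quantities. Proteins with ≥2 unique peptides were used.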

ATXN3 = ATXN3 (UniProt P54252)
Sequence of ATXN3 (P54252 whole entry): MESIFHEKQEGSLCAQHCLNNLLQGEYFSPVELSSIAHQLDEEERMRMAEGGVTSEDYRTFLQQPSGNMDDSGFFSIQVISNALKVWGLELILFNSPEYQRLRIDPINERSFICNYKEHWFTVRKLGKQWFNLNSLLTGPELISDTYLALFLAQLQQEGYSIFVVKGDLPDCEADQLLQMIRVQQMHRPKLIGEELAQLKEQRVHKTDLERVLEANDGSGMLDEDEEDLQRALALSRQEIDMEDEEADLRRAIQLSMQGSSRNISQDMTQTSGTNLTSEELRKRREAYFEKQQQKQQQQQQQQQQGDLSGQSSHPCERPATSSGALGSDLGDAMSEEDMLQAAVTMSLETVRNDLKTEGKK
Procedure, shortened: as §1

BAP1 = target: T2, BAP1 (UniProt Q92560)
T2 sequence (whole entry): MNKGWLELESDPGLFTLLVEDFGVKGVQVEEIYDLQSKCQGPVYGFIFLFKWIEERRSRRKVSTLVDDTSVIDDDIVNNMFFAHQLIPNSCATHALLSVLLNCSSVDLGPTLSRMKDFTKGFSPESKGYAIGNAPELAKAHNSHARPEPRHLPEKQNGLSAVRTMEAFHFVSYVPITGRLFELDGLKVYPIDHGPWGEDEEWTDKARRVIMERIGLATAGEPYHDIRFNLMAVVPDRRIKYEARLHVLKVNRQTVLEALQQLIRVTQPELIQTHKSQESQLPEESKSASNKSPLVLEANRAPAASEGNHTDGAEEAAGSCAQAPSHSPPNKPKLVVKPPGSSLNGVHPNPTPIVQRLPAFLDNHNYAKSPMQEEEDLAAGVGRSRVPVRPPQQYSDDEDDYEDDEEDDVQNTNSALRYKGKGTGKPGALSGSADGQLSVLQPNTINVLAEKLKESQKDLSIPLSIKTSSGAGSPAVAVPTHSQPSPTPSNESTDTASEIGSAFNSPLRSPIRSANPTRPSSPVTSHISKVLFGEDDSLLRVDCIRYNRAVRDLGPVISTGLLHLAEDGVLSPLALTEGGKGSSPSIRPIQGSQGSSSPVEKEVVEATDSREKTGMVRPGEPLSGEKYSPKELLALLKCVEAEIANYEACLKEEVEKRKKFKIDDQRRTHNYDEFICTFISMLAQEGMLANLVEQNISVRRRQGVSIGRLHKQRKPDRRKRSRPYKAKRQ
Procedure, shortened: as §1

EIF3F = EIF3F (UniProt O00303)
Sequence of EIF3F (O00303 whole entry): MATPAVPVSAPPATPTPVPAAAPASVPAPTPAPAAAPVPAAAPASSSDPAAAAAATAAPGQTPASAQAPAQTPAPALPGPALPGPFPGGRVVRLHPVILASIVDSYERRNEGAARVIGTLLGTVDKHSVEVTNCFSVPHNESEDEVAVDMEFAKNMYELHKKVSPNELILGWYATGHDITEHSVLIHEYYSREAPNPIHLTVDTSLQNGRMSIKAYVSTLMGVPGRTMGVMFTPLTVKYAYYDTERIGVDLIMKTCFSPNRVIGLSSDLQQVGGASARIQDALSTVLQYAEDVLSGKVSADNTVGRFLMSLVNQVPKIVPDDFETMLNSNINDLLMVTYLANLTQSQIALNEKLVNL
Procedure, shortened: as §1

EIF3H = EIF3H (UniProt O15372)
Sequence of EIF3H (O15372 whole entry): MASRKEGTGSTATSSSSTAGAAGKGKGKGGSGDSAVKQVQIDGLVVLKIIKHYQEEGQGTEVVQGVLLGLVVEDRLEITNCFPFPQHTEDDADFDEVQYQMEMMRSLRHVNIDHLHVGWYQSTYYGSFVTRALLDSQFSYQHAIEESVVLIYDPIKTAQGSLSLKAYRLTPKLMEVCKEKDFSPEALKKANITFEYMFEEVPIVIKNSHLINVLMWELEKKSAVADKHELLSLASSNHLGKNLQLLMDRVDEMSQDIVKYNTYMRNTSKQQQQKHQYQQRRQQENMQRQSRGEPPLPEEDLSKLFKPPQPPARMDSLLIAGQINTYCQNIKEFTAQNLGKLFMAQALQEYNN
Procedure, shortened: as §1

FAM105A = target: T3, FAM105A (UniProt Q9NUU6)
T3 sequence (whole entry): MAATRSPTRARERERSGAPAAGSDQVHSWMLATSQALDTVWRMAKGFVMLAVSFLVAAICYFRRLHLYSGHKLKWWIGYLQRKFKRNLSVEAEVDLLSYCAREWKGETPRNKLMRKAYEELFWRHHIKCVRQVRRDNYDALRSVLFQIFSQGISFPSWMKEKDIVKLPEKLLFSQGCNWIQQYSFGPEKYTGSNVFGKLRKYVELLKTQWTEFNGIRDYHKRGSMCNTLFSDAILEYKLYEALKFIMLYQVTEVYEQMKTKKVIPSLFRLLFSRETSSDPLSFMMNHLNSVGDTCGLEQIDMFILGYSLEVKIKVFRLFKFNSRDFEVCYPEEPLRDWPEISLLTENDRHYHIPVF
Procedure, shortened: as §1

OTUB1 = OTUB1 (UniProt Q96FW1)
Sequence of OTUB1 (Q96FW1 whole entry): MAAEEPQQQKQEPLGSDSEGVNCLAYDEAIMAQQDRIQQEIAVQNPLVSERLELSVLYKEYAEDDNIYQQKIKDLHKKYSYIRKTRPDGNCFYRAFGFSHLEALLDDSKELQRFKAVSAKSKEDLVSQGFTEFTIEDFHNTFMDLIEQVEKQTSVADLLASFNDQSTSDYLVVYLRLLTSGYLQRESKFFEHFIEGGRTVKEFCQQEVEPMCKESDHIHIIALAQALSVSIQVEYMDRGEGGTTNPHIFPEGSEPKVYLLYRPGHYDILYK
Procedure, shortened: as §1

OTUD4 = target: T4, OTUD4 (UniProt Q01804)
T4 sequence (whole entry): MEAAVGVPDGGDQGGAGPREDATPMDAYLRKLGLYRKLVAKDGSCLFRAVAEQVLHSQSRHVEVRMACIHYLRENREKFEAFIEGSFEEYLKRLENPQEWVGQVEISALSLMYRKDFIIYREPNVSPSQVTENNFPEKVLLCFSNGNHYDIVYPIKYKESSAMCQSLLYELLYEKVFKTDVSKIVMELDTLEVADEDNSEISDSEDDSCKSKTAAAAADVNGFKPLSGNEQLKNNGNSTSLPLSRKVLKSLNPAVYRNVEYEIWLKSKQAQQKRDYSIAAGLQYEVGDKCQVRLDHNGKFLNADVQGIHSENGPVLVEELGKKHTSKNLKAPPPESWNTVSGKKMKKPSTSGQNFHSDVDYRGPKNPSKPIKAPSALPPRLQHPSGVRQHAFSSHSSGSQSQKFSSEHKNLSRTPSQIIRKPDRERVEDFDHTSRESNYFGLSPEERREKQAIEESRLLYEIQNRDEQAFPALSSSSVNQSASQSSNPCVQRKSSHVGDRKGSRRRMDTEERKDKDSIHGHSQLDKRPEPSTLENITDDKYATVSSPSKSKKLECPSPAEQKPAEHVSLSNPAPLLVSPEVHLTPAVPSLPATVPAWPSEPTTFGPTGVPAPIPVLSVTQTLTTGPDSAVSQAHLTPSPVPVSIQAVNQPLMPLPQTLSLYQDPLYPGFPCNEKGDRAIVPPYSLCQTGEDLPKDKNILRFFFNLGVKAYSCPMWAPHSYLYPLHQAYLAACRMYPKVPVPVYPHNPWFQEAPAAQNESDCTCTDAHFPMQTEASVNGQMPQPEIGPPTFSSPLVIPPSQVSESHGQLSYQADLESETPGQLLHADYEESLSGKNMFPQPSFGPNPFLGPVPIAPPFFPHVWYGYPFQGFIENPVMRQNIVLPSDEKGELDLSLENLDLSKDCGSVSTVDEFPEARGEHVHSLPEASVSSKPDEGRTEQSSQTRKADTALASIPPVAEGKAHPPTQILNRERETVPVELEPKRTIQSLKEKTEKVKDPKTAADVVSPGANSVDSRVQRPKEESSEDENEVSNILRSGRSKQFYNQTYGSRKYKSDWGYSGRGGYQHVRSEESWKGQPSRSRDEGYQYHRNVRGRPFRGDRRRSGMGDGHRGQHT
Procedure, shortened: as §1

OTUD5 = target: T5, OTUD5 (UniProt Q96G74)
T5 sequence (whole entry): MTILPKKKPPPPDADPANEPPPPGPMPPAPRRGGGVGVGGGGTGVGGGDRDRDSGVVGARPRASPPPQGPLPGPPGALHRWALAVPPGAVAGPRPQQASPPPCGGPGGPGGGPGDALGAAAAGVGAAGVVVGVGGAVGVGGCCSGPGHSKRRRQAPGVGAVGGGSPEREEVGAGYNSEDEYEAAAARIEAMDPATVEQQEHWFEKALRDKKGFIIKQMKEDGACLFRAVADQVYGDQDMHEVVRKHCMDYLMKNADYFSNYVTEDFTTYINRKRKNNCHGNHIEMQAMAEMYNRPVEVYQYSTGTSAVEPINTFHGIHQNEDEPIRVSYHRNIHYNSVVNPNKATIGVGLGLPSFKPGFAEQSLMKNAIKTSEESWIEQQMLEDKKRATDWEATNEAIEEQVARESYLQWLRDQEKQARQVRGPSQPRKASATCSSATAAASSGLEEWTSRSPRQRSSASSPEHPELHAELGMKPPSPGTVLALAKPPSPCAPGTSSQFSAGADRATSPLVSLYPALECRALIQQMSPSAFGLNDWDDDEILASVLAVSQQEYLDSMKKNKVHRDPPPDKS
Procedure, shortened: as §1

Measured: log2 ratio of Biotin-Ahx-Ub-VS probe labelling

O=C(CCl)N1CCN(C(=O)Nc2ccccc2)CC1
inactive: ALG13 0.164 | ATXN3 -0.281 | BAP1 -0.529 | EIF3F 0.181 | EIF3H 0.232 | FAM105A 0.233 | OTUB1 0.155 | OTUD4 0.0219 | OTUD5 -0.224

Source: the supplement of paper PMC11732987, “Enantioselective OTUD7B fragment discovery through chemoproteomics screening and high-throughput optimisation” (Communications Chemistry, 2025)
